From ChEMBL document CHEMBL1157539, “Thousands of chemical starting points for antimalarial lead identification” (Nature, 2010)

Experiments:
Assay type in all cases: functional
[1] = test system: Plasmodium falciparum; assay: GSK_TCMDC: Inhibition of Plasmodium falciparum 3D7 in whole red blood cells, using parasite LDH activity as an index of growth. Test compounds present at 2uM
[2] = test system: Plasmodium falciparum; assay: GSK_TCMDC: Inhibition of Plasmodium falciparum Dd2 in whole red blood cells, using parasite LDH activity as an index of growth. Test compounds present at 2uM
[3] = test system: HepG2; assay: GSK_TCMDC: Percent inhibition of human HepG2 cell line. Test compounds present at 10uM.

`CC(=O)Nc1ccc(C(=O)N2CCN(c3ccnc4cc(Cl)ccc34)CC2)cc1.O=C(O)C(F)(F)F` showed an Inhibition [1] of 93%, an Inhibition [2] of 43% and an Inhibition [3] of 2%.
Work on `Cc1ccc(NC(=O)NC2CCN(CCCCCNC(=O)/C=C/c3ccc(Cl)c(Cl)c3)CC2)cc1C` yielded an Inhibition [1] of 100%, an Inhibition [2] of 25% and an Inhibition [3] of 36%.
For `COc1ccc(CN(C)CCOc2ccc(NC(=O)c3cccc4c(=O)c5cc(SC)ccc5[nH]c34)cc2)cc1OC`, the Inhibition [1] was 96%, the Inhibition [2] was 98% and the Inhibition [3] was 67%.
Work on `CC(C)(C)c1nn(-c2ccccc2)c2[nH]c(=O)c(CNC3CCCC3)cc12` yielded an Inhibition [1] of 100%, an Inhibition [2] of 70% and an Inhibition [3] of 7%.
In the case of `Cc1cc(N[C@@H](CC(C)C)C(=O)NCc2cccs2)nc(NCCc2ccccc2)n1.O=C(O)C(F)(F)F`, the Inhibition [1] is reported as 94%, the Inhibition [2] is reported as 8% and the Inhibition [3] is reported as 1%.
For `COc1cc(CCCOc2c(N)nc(N)nc2N)cc(OC)c1OC`, the Inhibition [1] was 88%, the Inhibition [2] was 0% and the Inhibition [3] was 8%.
Compound `OC(c1ccccc1)C1CN(CCc2ccccc2)CCC1(O)c1ccccc1` (configuration not stated) has an Inhibition [1] of 97%, an Inhibition [2] of 92% and an Inhibition [3] of 0%.
Compound `COc1ccc(Nc2nc(NC3CCN(Cc4ccccc4)CC3)cc(-c3ccncc3)n2)cc1` has an Inhibition [1] of 88%, an Inhibition [2] of 40% and an Inhibition [3] of 26%.
`Cc1nc(N)nc(N)c1-c1cccc(Cl)c1` showed an Inhibition [1] of 88%, an Inhibition [2] of 0% and an Inhibition [3] of 60%.
In the case of `Cc1cccc(Nc2nc(N)c3ccccc3n2)c1.Cl`, the Inhibition [1] is reported as 99%, the Inhibition [2] is reported as 49% and the Inhibition [3] is reported as 1%.
`CNc1nc(N/N=C/c2cc3c(cc2[N+](=O)[O-])OCO3)nc(Nc2cccc(C(F)(F)F)c2)n1` gave an Inhibition [1] of 100%, an Inhibition [2] of 60% and an Inhibition [3] of 0%.
`COc1cc(-c2[nH]c(-c3ccc(OCCN(C)C)cc3)cc2-c2ccncc2)ccc1Cl.Cl` gave an Inhibition [1] of 93%, an Inhibition [2] of 33% and an Inhibition [3] of 3%.
`Cc1cccc2nc(-c3cccc(-c4ccc(NC(=O)NC(C)C)cc4)c3)[nH]c12` showed an Inhibition [1] of 98%, an Inhibition [2] of 44% and an Inhibition [3] of 30%.
For `O=C(Nc1ccc(CN2CCN(S(=O)(=O)c3cccc(Cl)c3)CC2)cc1)c1cccs1.O=C(O)C(F)(F)F`, the Inhibition [1] was 84%, the Inhibition [2] was 41% and the Inhibition [3] was 9%.
`CCCCCCNC(=O)C1Cc2c([nH]c3ccc(F)cc23)C2(CCN(Cc3ccccc3)CC2)N1` (configuration not stated) was tested, and the Inhibition [1] was 97%, the Inhibition [2] was 39% and the Inhibition [3] was 11%.
In the case of `O=C(Nc1ccccc1)c1nn(CCCN2CCC(N3CCCC3)CC2)cc1-c1ccc(Cl)c(Cl)c1`, the Inhibition [1] is reported as 100%, the Inhibition [2] is reported as 98% and the Inhibition [3] is reported as 31%.
Compound `CN(C)CC(O)C(c1ccccc1)c1cccc(Br)c1.Cl` (configuration not stated) has an Inhibition [1] of 98%, an Inhibition [2] of 9% and an Inhibition [3] of 22%.
For `O=S(=O)(c1ccc(NC(S)=NN=Cc2ccccn2)cc1)N1CCCCC1`, the Inhibition [1] was 98%, the Inhibition [2] was 56% and the Inhibition [3] was 43%.
Work on `COc1ccc(NC(=O)CSc2nc(-c3ccccc3Cl)ns2)cc1OC` yielded an Inhibition [1] of 97%, an Inhibition [2] of 63% and an Inhibition [3] of 0%.
`COc1cccc(-c2ccc3c(-c4cccc(NC(C)=O)c4)cnc(N)c3c2)c1.O=CO` gave an Inhibition [1] of 99%, an Inhibition [2] of 83% and an Inhibition [3] of 71%.
`OC(CN1CCN(Cc2ccccc2)CC1)Cn1c(-c2ccccc2)c(-c2ccccc2)c2ccccc21` (configuration not stated) was tested, and the Inhibition [1] was 98%, the Inhibition [2] was 97% and the Inhibition [3] was 0%.
`Cc1ccc(-c2ccc(NC(=O)N3CCc4cc(Br)c(N5CCN(C)CC5)cc43)cc2)cn1` was tested, and the Inhibition [1] was 80%, the Inhibition [2] was 16% and the Inhibition [3] was 86%.
`CN1CCN(Cc2c(O)ccc3c(=O)c(Oc4ccc(C(C)(C)C)cc4)c(C(F)(F)F)oc23)CC1` gave an Inhibition [1] of 99%, an Inhibition [2] of 88% and an Inhibition [3] of 0%.
`CNC(=S)NCc1cnc2ccccn12` gave an Inhibition [1] of 97%, an Inhibition [2] of 0% and an Inhibition [3] of 0%.
